Assay results: the supplement of paper PMC7393113
“And” between values parts separate entries of the source, which are not always exact repeats. Identical values can stand only once. Counter-ions that a name gives are not always drawn. ± gives the standard deviation of the averaged measurements.

Tested on: iBMDM (immortalised mouse bone-marrow-derived macrophages), LPS-stimulated
Assay: mitochondrial superoxide (MitoSOX fluorescence) fold increase over unstimulated control; higher = more LPS-induced mitochondrial ROS (less inhibition)
Conditions: inhibitor concentration: 500 nM, LPS: 100 ng/ml
Procedure, shortened: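 Mitochondrial superoxide values are mean fold induction compared with untreated macrophages. Triplicate wells of immortalised mouse bone-marrow-derived macrophages in phenol-red-free 1% FCS/DMEM received kinase inhibitors (500 nM) for 30 min, then 1 μM MitoSox for 10 min, then LPS (100 ng/ml). Fluorescence (510/580 nm) was taken every 60 min for 4 h.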

Row | Structure (SMILES) | mitochondrial superoxide (time after LPS: 1 h) | mitochondrial superoxide (time after LPS: 2 h) | mitochondrial superoxide (time after LPS: 4 h)
1 | Cc1[nH]c(/C=C2\C(=O)Nc3ccc(S(=O)(=O)Cc4c(Cl)cccc4Cl)cc32)c(C)c1C(=O)N1CCC[C@@H]1CN1CCCC1 | 1.56 ± 0.039 | 1.61 ± 0.027 | 1.77 ± 0.028
2 | Cc1ccc(NC(=O)c2ccc(CN3CCN(C)CC3)cc2)cc1Nc1nc(-c2cccnc2)cs1 [Masitinib (AB1010)] | 1.44 ± 0.013 | 1.52 ± 0.067 | 1.72 ± 0.12
3 | COc1ccc2cc(-c3nc(-c4ccc([S+](C)[O-])cc4)[nH]c3-c3ccncc3)ccc2c1 (stereo not drawn) [Tie2 kinase inhibitor] | 0.981 ± 0.069 | 1.09 ± 0.058 | 1.19 ± 0.036
4 | CNC(=O)c1cccc(-c2ccc3c(N4CCOC[C@@H]4C)nc(N4CCOC[C@@H]4C)nc3n2)c1 | 1.18 ± 0.058 | 1.46 ± 0.074 | 1.66 ± 0.1
5 | COc1cccc2cc(-c3nc([C@H]4CC[C@H](C(=O)O)CC4)n4ncnc(N)c34)[nH]c12 | 1.3 ± 0.046 | 1.39 ± 0.018 | 1.52 ± 0.017
6 | O=P(O)(O)C(O)(Cn1ccnc1)P(=O)(O)O [Zoledronic Acid] | 1.27 ± 0.02 | 1.29 ± 0.085 | 1.4 ± 0.16
7 | CC[C@@H]1C(=O)N(C)c2cnc(Nc3ccc(C(=O)N[C@H]4CC[C@H](N5CCN(CC6CC6)CC5)CC4)cc3OC)nc2N1C(C)C [Volasertib (BI 6727)] | 1.18 ± 0.016 | 1.27 ± 0.026 | 1.37 ± 0.043
8 | COc1ccc(-c2cc3c(C)nc(N)nc3n([C@H]3CC[C@H](OCCO)CC3)c2=O)cn1 | 1.37 ± 0.058 | 1.53 ± 0.056 | 1.74 ± 0.049
9 | CO[C@H]1C[C@@H]2CC[C@@H](C)[C@@](O)(O2)C(=O)C(=O)N2CCCC[C@H]2C(=O)O[C@H]([C@H](C)C[C@@H]2CC[C@@H](OP(C)(C)=O)[C@H](OC)C2)CC(=O)[C@H](C)/C=C(\C)[C@@H](O)[C@@H](OC)C(=O)[C@H](C)C[C@H](C)/C=C/C=C/C=C/1C [Ridaforolimus (Deforolimus, MK-8669)] | 1.55 ± 0.087 | 1.592 ± 0.0072 | 1.78 ± 0.04
10 | Cc1ccc([N+](=O)[O-])cc1S(=O)(=O)N(C)/N=C/c1cnc2ccc(Br)cn12 | 1.17 ± 0.09 | 1.17 ± 0.015 | 1.21 ± 0.027
11 | CCc1cccc(CC)c1NC(=O)N1Cc2[nH]nc(NC(=O)c3ccc(N4CCN(C)CC4)cc3)c2C1 | 1.09 ± 0.027 | 1.24 ± 0.015 | 1.34 ± 0.099
12 | COc1c(C)c(C(=O)c2ccc(N)c(C(=O)O)c2)n2ccccc12 | 1.19 ± 0.076 | 1.26 ± 0.036 | 1.32 ± 0.062
13 | CCc1cc2c(cc1N1CCC(N3CCOCC3)CC1)C(C)(C)c1[nH]c3cc(C#N)ccc3c1C2=O | 1.26 ± 0.097 | 1.4 ± 0.066 | 1.64 ± 0.12
14 | CCc1nc(-c2cccc(C)c2)c(-c2ccnc(NC(=O)c3ccccc3)c2)s1 | 1.17 ± 0.028 | 1.17 ± 0.022 | 1.18 ± 0.04
15 | O=C(Nc1ccc(-c2ccnc(Nc3ccc(N4CCOCC4)cc3)n2)cc1)C1CCCN1 (stereo not drawn) | 1.21 ± 0.058 | 1.232 ± 0.011 | 1.3 ± 0.068
16 | Fc1cc(-c2cccc3ncc(-c4cnn(C5CCNCC5)c4)nc23)cc(F)c1CN1CCOCC1 | 1.15 ± 0.05 | 1.45 ± 0.13 | 1.69 ± 0.04
17 | FC(F)c1nc2ccccc2n1-c1nc(N2CCOCC2)nc(N2CCOCC2)n1 | 1.53 ± 0.029 | 1.71 ± 0.068 | 1.8 ± 0.038
18 | Cc1c(C(=O)N2CCOc3ccc(-c4ccc(N)nc4)cc3C2)ccc(S(C)(=O)=O)c1F | 1.112 ± 0.0078 | 1.25 ± 0.064 | 1.32 ± 0.059
19 | CCC(=O)N1CCN(c2ccc(-n3c(=O)ccc4cnc5ccc(-c6cnc7ccccc7c6)cc5c43)cc2C(F)(F)F)CC1 [Torin 1] | 1.14 ± 0.024 | 1.24 ± 0.033 | 1.35 ± 0.044
20 | CO[C@@H](C(=O)N1Cc2[nH]nc(NC(=O)c3ccc(N4CCN(C)CC4)cc3)c2C1)c1ccccc1 | 1.3 ± 0.035 | 1.38 ± 0.029 | 1.48 ± 0.038
21 | CCc1cncnc1N1CCN(Cc2nc3ccc(C(F)(F)F)cc3[nH]2)CC1 | 1.12 ± 0.073 | 1.23 ± 0.037 | 1.34 ± 0.1

Row | Structure (SMILES) | mitochondrial superoxide (time after LPS: 1 h) | mitochondrial superoxide (time after LPS: 2 h) | mitochondrial superoxide (time after LPS: 4 h)
22 | CCN(CC)CCCC(C)Nc1nc(C)cc(Nc2ccc3nc(C)cc(N)c3c2)n1 (stereo not drawn) | 1.35 ± 0.041 | 1.53 ± 0.051 | 1.65 ± 0.15
23 | COc1ncc(-c2ccc3nccc(-c4ccnnc4)c3c2)cc1NS(=O)(=O)c1ccc(F)cc1F | 1.28 ± 0.049 | 1.42 ± 0.033 | 1.52 ± 0.077
24 | NC1(c2ccc(-c3nc4ccn5c(=O)[nH]nc5c4cc3-c3ccccc3)cc2)CCC1 | 1.26 ± 0.036 | 1.34 ± 0.065 | 1.47 ± 0.14
25 | COc1cc(N2CCC(N3CCN(C)CC3)CC2)ccc1Nc1ncc(Cl)c(Nc2ccccc2S(=O)(=O)C(C)C)n1 | 1.24 ± 0.068 | 1.3 ± 0.019 | 1.47 ± 0.04
26 | Nc1ncnc2c1c(-c1cccc(OCc3ccccc3)c1)cn2C1CC(CN2CCC2)C1 (stereo not drawn) | 1.36 ± 0.069 | 1.48 ± 0.037 | 1.63 ± 0.029
27 | Clc1ccc(Nc2nnc(Cc3ccncc3)c3ccccc23)cc1 [Vatalanib (PTK787) 2HCl] | 1.42 ± 0.075 | 1.5 ± 0.09 | 1.53 ± 0.057
28 | CC1(COc2ccc3c(c2)ncn3-c2ccc3cccc(N4CCC(N)CC4)c3n2)COC1 | 1.04 ± 0.1 | 1.42 ± 0.11 | 1.66 ± 0.13
29 | NC(=O)Nc1cc(-c2cccc(F)c2)sc1C(=O)N[C@H]1CCCNC1 | 1.08 ± 0.056 | 1.11 ± 0.028 | 1.25 ± 0.1
30 | Cc1[nH]c(/C=C2\C(=O)Nc3ccccc32)c(C)c1CCC(=O)O [TSU-68 (SU6668, Orantinib)] | 2.12 ± 0.096 | 2.2 ± 0.093 | 2.16 ± 0.12
31 | N#CCNC(=O)c1ccc(-c2ccnc(Nc3ccc(N4CCOCC4)cc3)n2)cc1 | 1.05 ± 0.071 | 1.17 ± 0.017 | 1.27 ± 0.13
32 | CS(=O)(=O)CCNCc1ccc(-c2ccc3ncnc(Nc4ccc(OCc5cccc(F)c5)c(Cl)c4)c3c2)o1 | 1.6 ± 0.073 | 1.72 ± 0.07 | 1.89 ± 0.18
33 | CC(=O)Nc1cccc(-n2c(=O)n(C3CC3)c(=O)c3c(Nc4ccc(I)cc4F)n(C)c(=O)c(C)c32)c1 | 1.34 ± 0.11 | 1.44 ± 0.066 | 1.62 ± 0.083
34 | Cc1nc(NC(=O)N2CCC[C@H]2C(N)=O)sc1-c1ccnc(C(C)(C)C(F)(F)F)c1 | 1.3 ± 0.032 | 1.46 ± 0.052 | 1.7 ± 0.057
35 | CC(C)(C)c1cc(/C=C(\C#N)C(N)=S)cc(C(C)(C)C)c1O [Tyrphostin AG 879] | 1.37 ± 0.06 | 1.42 ± 0.037 | 1.61 ± 0.037
36 | N#Cc1c(Oc2ccc(F)c(NC(=O)Cc3cccc(C(F)(F)F)c3)c2)ccc2nc(NC(=O)C3CC3)sc12 | 1.35 ± 0.087 | 1.49 ± 0.076 | 1.66 ± 0.076
37 | CCc1cnn2c(NCc3ccc[n+]([O-])c3)cc(N3CCCC[C@H]3CCO)nc12 | 1.28 ± 0.066 | 1.33 ± 0.055 | 1.63 ± 0.066
38 | O=C(c1cccc(Cl)c1F)N1CCN(Cc2cccc(Nc3nccs3)n2)CC1 | 1.15 ± 0.018 | 1.22 ± 0.048 | 1.37 ± 0.053
39 | COc1cc(Nc2ncc3c(n2)-c2ccc(Cl)cc2C(c2c(F)cccc2OC)=NC3)ccc1C(=O)O [Alisertib (MLN8237)] | 1.37 ± 0.058 | 1.41 ± 0.035 | 1.46 ± 0.047
40 | CN(c1ncccc1CNc1nc(Nc2ccc3c(c2)CC(=O)N3)ncc1C(F)(F)F)S(C)(=O)=O | 1.27 and 1.06 | 1.34 and 1.11 | 1.63 and 1.11
41 | CCCS(=O)(=O)Nc1ccc(F)c(C(=O)c2c[nH]c3ncc(-c4ccc(Cl)cc4)cc23)c1F [Vemurafenib (PLX4032, RG7204)] | 1.159 ± 0.0019 | 1.16 ± 0.015 | 1.17 ± 0.029
42 | COCCOc1ccc2c(c1)ncn2-c1ccc2cccc(N3CCC(N)CC3)c2n1 | 1.15 ± 0.048 | 1.19 ± 0.035 | 1.3 ± 0.038

Row | Structure (SMILES) | mitochondrial superoxide (time after LPS: 1 h) | mitochondrial superoxide (time after LPS: 2 h) | mitochondrial superoxide (time after LPS: 4 h)
43 | CN1CCN(c2cccc(Nc3nc4c(-c5ccc(S(C)(=O)=O)cc5)cccn4n3)c2)CC1 | 1.28 ± 0.037 | 1.45 ± 0.058 | 1.65 ± 0.051
44 | CC(C)(C)n1nc(-c2ccc(Cl)cc2)c2c(N)ncnc21 | 1.11 ± 0.019 | 1.23 ± 0.074 | 1.31 ± 0.079
45 | O=C(NOCC1CC1)c1ccc(F)c(F)c1Nc1ccc(I)cc1Cl | 1.57 ± 0.11 | 1.59 ± 0.071 | 1.9 ± 0.1
46 | O=C(Nc1cccc(Cl)c1)Nc1ncc(CCNc2ncnc3ccsc23)s1 [SNS-314 Mesylate] | 1.32 ± 0.029 | 1.36 ± 0.048 | 1.42 ± 0.08
47 | Cc1cc2c(F)c(Oc3ncnn4cc(OC[C@@H](C)O)c(C)c34)ccc2[nH]1 | 1.337 ± 0.0099 | 1.44 ± 0.11 | 1.53 ± 0.14
48 | Cn1cnc2c(F)c(Nc3ccc(Br)cc3Cl)c(C(=O)NOCCO)cc21 [Selumetinib (AZD6244)] | 1.45 ± 0.037 | 1.51 ± 0.031 | 1.61 ± 0.081
49 | CO[C@H]1C[C@@H]2CC[C@@H](C)[C@@](O)(O2)C(=O)C(=O)N2CCCC[C@H]2C(=O)O[C@H]([C@H](C)C[C@@H]2CC[C@@H](OCCO)[C@H](OC)C2)CC(=O)[C@H](C)/C=C(\C)[C@@H](O)[C@@H](OC)C(=O)[C@H](C)C[C@H](C)/C=C/C=C/C=C/1C [Everolimus (RAD001)] | 1.37 ± 0.055 | 1.42 ± 0.028 | 1.5 ± 0.06
50 | Cc1nc(Nc2ncc(C(=O)Nc3c(C)cccc3Cl)s2)cc(N2CCN(CCO)CC2)n1 [Dasatinib] | 1.51 ± 0.022 | 1.61 ± 0.069 | 1.85 ± 0.068
51 | NC(=O)Nc1sc(-c2ccc(F)cc2)cc1C(N)=O | 1.15 ± 0.055 | 1.2 ± 0.045 | 1.33 ± 0.06
52 | COC(=O)Nc1ccc(-c2nc(N3CCOCC3)c3cnn(C4CCN(C(=O)OC)CC4)c3n2)cc1 | 1.14 ± 0.026 | 1.13 ± 0.02 | 1.14 ± 0.024
53 | CNC(=O)c1cc(Oc2ccc(NC(=O)Nc3cc(C(C)(C)C)nn3-c3ccc4ncccc4c3)c(F)c2)ccn1 [DCC-2036 (Rebastinib)] | 1.17 ± 0.012 | 1.33 ± 0.075 | 1.6 ± 0.03
54 | CN(C)Cc1cccc(N=C(c2ccccc2)c2c(O)[nH]c3cc(C(=O)N(C)C)ccc23)c1 | 1.11 ± 0.069 | 1.141 ± 0.011 | 1.31 ± 0.037
55 | COc1cc2c(N3CCN(C(=O)Nc4ccc(OC(C)C)cc4)CC3)ncnc2cc1OCCCN1CCCCC1 [Tandutinib (MLN518)] | 1.61 ± 0.038 | 1.77 ± 0.029 | 1.72 ± 0.062
56 | CNC(=O)c1ccc(-c2cnc3ncc(Cc4ccc5ncccc5c4)n3n2)cc1F | 1.12 ± 0.033 | 1.36 ± 0.16 | 1.58 ± 0.14
57 | Cc1ccc(S(=O)(=O)C=CC#N)cc1 | 1.19 ± 0.044 | 1.19 ± 0.073 | 1.34 ± 0.095
58 | Cc1cc(CN2CCN(c3c(Br)cnc4nc(-c5ccc(N6CCN(C)CC6)cc5)[nH]c34)CC2)no1 | 1.27 ± 0.038 | 1.4 ± 0.019 | 1.68 ± 0.13
59 | C#Cc1cccc(Nc2ncnc3cc(OCCOC)c(OCCO)cc23)c1 | 1.16 ± 0.089 | 1.2 ± 0.038 | 1.3 ± 0.14
60 | Cn1cc(-c2cnn3c(N)c(Br)c([C@@H]4CCCNC4)nc23)cn1 | 1.12 ± 0.091 | 1.4 ± 0.22 | 1.54 ± 0.11
61 | O=S(=O)(NCCNCC=Cc1ccc(Br)cc1)c1cccc2cnccc12 | 1.01 ± 0.063 | 1.15 ± 0.074 | 1.28 ± 0.07
